# Experimental data: PubChem BioAssay (EPA / NIEHS)
# Values joined by “and” are separate entries in the source; they are usually repeats but may differ in a detail not shown here. Equal entries are not always repeated. Some structures have more than one record in an assay (separate samples or runs), and their calls can disagree. Active and inactive are the calls of the source. Rule for the calls: active = hit-call score of the fitted dose curve at least 0.9, where 1 is the maximum; inactive = score below 0.9.
# Read-out: Collagen III, COL3A1 (gene 1281)
# Test: BSK_hDFCGF_CollagenIII: BioMAP Diversity Plus: hDFCGF Assay for Collagen III Biomarker Activity (AID 2283056)
# Conditions: primary human foreskin fibroblasts; actives raise or lower the signal
# Outline: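 Cells: human foreskin fibroblasts, primary. Dosing followed by 24 h incubation, then ELISA for collagen III. Both increases and decreases scored relative to DMSO.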
SMILES,outcome,AC50
O=C(O)C(F)(F)C(F)(F)C(F)(F)C(F)(F)C(F)(F)C(F)(F)C(F)(F)F,inactive,
CNC(=O)/C=C(\C)OP(=O)(OC)OC,inactive,
CC1(c2ccc(Oc3ccccc3)cc2)OC(=O)N(Nc2ccccc2)C1=O (configuration not stated),inactive,
O=C(Nc1ccccc1)Nc1cnns1,inactive,
COP(=S)(OC)Oc1ccc([N+](=O)[O-])cc1,,16.6 µM (active)
CNC(=O)Oc1cccc(N=CN(C)C)c1,inactive,
CCCN(CCOc1c(Cl)cc(Cl)cc1Cl)C(=O)n1ccnc1,,31.1 µM (active)
COC(=O)c1ccccc1S(=O)(=O)NC(=O)Nc1nc(C)nc(OC)n1,inactive,
Cc1cc(C)nc(NC(=O)NS(=O)(=O)c2ccccc2C(=O)OC2COC2)n1,inactive,
CCC(C)(C)C(=O)OC1=C(c2ccc(Cl)cc2Cl)C(=O)OC12CCCCC2,,5.74 µM (active)
CNC(=O)Oc1ccccc1OC(C)C,inactive,
Clc1ccccc1-c1nnc(-c2ccccc2Cl)nn1,,3 µM (active)
O=C1c2ccccc2C(=O)N1SC(Cl)(Cl)Cl,inactive,
Cc1[nH]c(=O)n(C(C)(C)C)c(=O)c1Cl,inactive,
C[C@H]1[C@H](c2ccc(Cl)cc2)SC(=O)N1C(=O)NC1CCCCC1,,5.46 µM (active)
COC(=O)c1ccccc1S(=O)(=O)NC(=O)N(C)c1nc(C)nc(OC)n1,inactive,
CCc1ccc(C(=O)NN(C(=O)c2cc(C)cc(C)c2)C(C)(C)C)cc1,inactive,
CC[C@H](C)[C@H]1O[C@]2(C=C[C@@H]1C)C[C@@H]1C[C@@H](C/C=C(\C)[C@@H](O[C@H]3C[C@H](OC)[C@@H](O[C@H]4C[C@H](OC)[C@@H](O)[C@H](C)O4)[C@H](C)O3)[C@@H](C)/C=C/C=C3\CO[C@@H]4[C@H](O)C(C)=C[C@@H](C(=O)O1)[C@]34O)O2 (tested in a mixture with another compound),,6.63 µM (active)
O=S(=O)(O)C(F)(F)C(F)(F)C(F)(F)C(F)(F)C(F)(F)C(F)(F)C(F)(F)C(F)(F)F,inactive,35.1 µM (active) and 30.8 µM (active)
COP(=S)(OC)Oc1ccc(SC)c(C)c1,inactive,
COC(=O)c1ccccc1CS(=O)(=O)NC(=O)Nc1nc(OC)cc(OC)n1,inactive,
Oc1cc(Cl)ccc1Oc1ccc(Cl)cc1Cl,,7.46 µM (active) [middle of 4 runs]
OCCOc1ccccc1,inactive,
ClC1C(Cl)C(Cl)C(Cl)C(Cl)C1Cl (configuration not stated),inactive,20 µM (active)
CC(C)N(C(=O)COc1nnc(C(F)(F)F)s1)c1ccc(F)cc1,inactive,
